# Results published in the supplement of paper PMC6953052.
# Several values for one entry are separate records, joined by “and”; a condition that tells them apart may be missing. Equal values may be shown once. ± gives the standard deviation of the averaged measurements. The full ranking holds about 1,700 compounds; the median of “fraction of GFP-LC3-positive cells (≥5 vesicles/cell)” is about 0.43, and the highest 2% start at about 0.81. Only a selection was taken, and the highest values are over-represented in it overall.
# Tested on: CbCln3 Δex7/8/Δex7/8 GFP-LC3 cerebellar neuronal cells
# Assay: fraction of GFP-LC3-positive cells (≥5 vesicles/cell); higher = more autophagosome accumulation
# Outline: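 In 384-well plates at 2 × 10^3 cells per well, GFP-LC3-expressing wild-type or mutant CbCln3 cerebellar cells took ~50 nL of compound in DMSO by pin transfer, in duplicate, for 24 h at 33 °C. Staining with Hoechst 33342 and LysoTracker Red over the final 30 min preceded fixation in 3.2% PFA and imaging of three fields per well at 10×. CellProfiler then counted GFP-LC3 vesicles in each cell, and out-of-focus images were dropped before the fraction of cells with 5 or more vesicles was averaged over duplicates.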
row,SMILES,fraction of GFP-LC3-positive cells
1,CN[C@H]1CC[C@@H](c2ccc(Cl)c(Cl)c2)c2ccccc21 [Sertraline],0.311
2,Oc1ccc(-c2nc(-c3ccc(F)cc3)c(-c3ccncc3)[nH]2)cc1,0.524 and 0.566
3,N=C(N)NCCC[C@H](NC(=O)[C@@H]1CCCN1C(=O)[C@H](N)Cc1ccccc1)C(=O)CCl,0.502
4,CCCC[C@@H](C=O)NC(=O)[C@H](CC(C)C)NC(=O)[C@H](CC(C)C)NC(C)=O,0.93
5,CSCC[C@@H](C=O)NC(=O)[C@H](CC(C)C)NC(=O)[C@H](CC(C)C)NC(C)=O,0.448
6,CC(=O)N[C@@H](CC(C)C)C(=O)N[C@@H](CC(C)C)C(=O)N[C@H](C=O)CCCNC(=N)N [Leupeptin],0.392
7,CCOC(=O)/N=c1/c[n+](N2CCOCC2)[n-]o1 [Molsidomine],0.473
8,CCC[C@@H]1C[C@@H](C(=O)N[C@@H]([C@H]2O[C@H](SC)[C@H](O)[C@@H](O)[C@@H]2O)[C@@H](C)O)N(C)C1.Cl [Lincomycin hydrochloride],0.505
9,CS(=O)(=O)c1ccc([C@@H](O)[C@@H](CF)NC(=O)C(Cl)Cl)cc1 [Florfenicol],0.355
10,CN(C)c1ccc(/C=C2\C(=O)Nc3ccccc32)cc1,0.441 and 0.394
11,CC(C(=O)O)c1cccc(C(=O)c2ccccc2)c1 (stereo not given) [Ketoprofen],0.499
12,CC(C(=O)O)c1ccc(C(=O)c2cccs2)cc1 (stereo not given) [Suprofen],0.46
13,COC(=O)Nc1nc2cc(C(=O)c3ccccc3)ccc2[nH]1 [Mebendazole],0.9
14,O=C(O)c1ccc2nc(-c3ccccc3)c(-c3ccccc3)nc2c1,0.507
15,COC(=O)Nc1nc2cc(C(=O)c3cccs3)ccc2[nH]1 [Nocodazole],0.916
16,COC(=O)Nc1nc2cc(C(=O)c3cccs3)ccc2[nH]1 [nocodazole],0.612
17,Cc1cc(C2CCCCC2)n(O)c(=O)c1.NCCO [Ciclopirox ethanolamine],0.809
18,Cc1cc(=O)n(-c2ccccc2)n1C [Antipyrine],0.36
19,CC(C)COCC(CN(Cc1ccccc1)c1ccccc1)N1CCCC1 (stereo not given),0.621
20,CCCCC[C@H](O)/C=C/C=C\C/C=C\C/C=C\CCCC(=O)O,0.405 ± 0.089
